For 10 compounds, max response, Potency and outcome results are on record in PubChem BioAssay (NCATS).

The subject of assay [1] is HaCat. In words: Cytotoxic Profiling of Annotated Libraries Using Quantitative High-Throughput Screening (AID 1296008). Note: nearly all actives have a fitted effect of over 60% in size. The conditions noted are these: Five cell lines viability, CellTiter-Glo ATP luminescence, 48-72 h; max response: active compounds read low. In short, it runs like this:
(§1)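 Cytotoxicity was measured as CellTiter-Glo ATP luminescence, read after 10 min at room temperature. Compound treatment of the cells lasted 48 or 72 hr at 37 degrees Celsius in a qHTS format.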

A further assay concerns MCC-13. Kind of assay: qHTS assay to identify novel small-molecules to repurpose for Merkel cell carcinoma treatment (AID 1296009). Note: nearly all actives have a fitted effect of over 60% in size. The note with it: MCC and control cell lines, CellTiter-Glo viability, 72 h; series mostly up to 46 µM. In short, it runs like this: (§2)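 72 hr, 37 degree celsius; NPC 8-pt / MIPE 11-pt dose response; compound pinned in DMSO; CellTiter-Glo, 10 min RT, luminescence; normalized to no-cell and DMSO controls.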

A further assay has as its system MCC-26. The description is as above. The note with it: MCC and control cell lines, CellTiter-Glo viability, 72 h; series mostly up to 46 µM. Put shortly: as §2
The test system of the next assay is UISO. The assay is described as above. The conditions noted are these: MCC and control cell lines, CellTiter-Glo viability, 72 h; series mostly up to 46 µM. Put shortly: as §2
In the next assay the test system is C33A. In words: Primary qHTS to identify gynecologic anti-cancer compounds using libraries of approved drugs and bioactive compounds (AID 1345084). Note: nearly all actives have a fitted effect of over 55% in size. The conditions noted are these: Gynecologic cancer cell panel viability, ATPlite luminescence, 48 h; series mostly up to 57.5 µM. In short, it runs like this: (§3)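 Measured: luminescence after ATPlite addition (15 min, RT). Exposure: 48 h, 37 C, 5% CO2.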

The next assay concerns CAOV3. The description is as above. The conditions noted are these: Gynecologic cancer cell panel viability, ATPlite luminescence, 48 h; series mostly up to 57.5 µM. Put shortly: as §3
The next assay concerns CASKI. The description is as above. The note with it: Gynecologic cancer cell panel viability, ATPlite luminescence, 48 h; series mostly up to 57.5 µM. Put shortly:
as §3

The subject of another assay is Es-2. The description is as above. The note with it: Gynecologic cancer cell panel viability, ATPlite luminescence, 48 h; series mostly up to 57.5 µM. In short, it runs like this:
as §3

Another assay concerns HeLa. The assay is described as above. The note with it: Gynecologic cancer cell panel viability, ATPlite luminescence, 48 h; series mostly up to 57.5 µM. Put shortly: as §3
The test system of assay [2] is Hek293T. The description is as above. The conditions noted are these: Gynecologic cancer cell panel viability, ATPlite luminescence, 48 h, control line for the selectivity index; series mostly up to 57.5 µM. In short, it runs like this: as §3
In the next assay the test system is JEG-3. Described as above. The conditions noted are these: Gynecologic cancer cell panel viability, ATPlite luminescence, 48 h; series mostly up to 57.5 µM. Put shortly:
as §3

Another assay has as its system OV90. The assay is described as above. The conditions noted are these: Gynecologic cancer cell panel viability, ATPlite luminescence, 48 h; series mostly up to 57.5 µM. Put shortly: as §3
Assay [3] concerns HACAT. Kind of assay: qHTS assay to identify novel small-molecules to repurpose for Merkel cell carcinoma treatment (AID 1296009). Note: nearly all actives have a fitted effect of over 60% in size. The note with it: MCC and control cell lines, CellTiter-Glo viability, 72 h; at 44.8 µM (top of the series) unless noted. Put shortly:
as §2

The subject of the next assay is MKL-2. Described as above. The note with it: MCC and control cell lines, CellTiter-Glo viability, 72 h; series mostly up to 46 µM. Put shortly: as §2
A further assay relates to KB-3-1. In words: Cytotoxic Profiling of Annotated Libraries Using Quantitative High-Throughput Screening (AID 1296008). Note: nearly all actives have a fitted effect of over 60% in size. The conditions noted are these: Five cell lines viability, CellTiter-Glo ATP luminescence, 48-72 h; max response: active compounds read low. In short, it runs like this: as §1
For assay [4], the system named is HEK293T. In words: qHTS assay to identify novel small-molecules to repurpose for Merkel cell carcinoma treatment (AID 1296009). Note: nearly all actives have a fitted effect of over 60% in size. The conditions noted are these: MCC and control cell lines, CellTiter-Glo viability, 72 h; at 44.8 µM (top of the series) unless noted. Put shortly:
as §2

A further assay deals with MKL-1. The description is as above. The conditions noted are these: MCC and control cell lines, CellTiter-Glo viability, 72 h; series mostly up to 46 µM. In short, it runs like this:
as §2

The subject of assay [5] is NIH3T3. In words: Cytotoxic Profiling of Annotated Libraries Using Quantitative High-Throughput Screening (AID 1296008). Note: nearly all actives have a fitted effect of over 60% in size. The note with it: Five cell lines viability, CellTiter-Glo ATP luminescence, 48-72 h; max response: active compounds read low. In short, it runs like this:
as §1

Another assay has as its system WaGa. In words: qHTS assay to identify novel small-molecules to repurpose for Merkel cell carcinoma treatment (AID 1296009). Note: nearly all actives have a fitted effect of over 60% in size. The note with it: MCC and control cell lines, CellTiter-Glo viability, 72 h; series mostly up to 46 µM. In short, it runs like this:
as §2

In assay [6] the test system is NIH3T3. The assay is described as above. The conditions noted are these: MCC and control cell lines, CellTiter-Glo viability, 72 h; at 44.8 µM (top of the series) unless noted. In short, it runs like this: as §2

Inconclusive results are not listed. A number with no mark means an inactive call. Active and inactive are the calls of the source. Calls come from the whole dose curve; as a rule, active = well fitted curve in the direction sought with a large enough effect; inconclusive = small, poorly fitted or top-dose-only effect, or another doubt; inactive = no such curve, though single readings can be large; an effect the other way counts as inactive or inconclusive.
% is set by controls: 0 for no effect and ±100 for the full control effect; potency is the fitted concentration of half-maximal effect.

Consider `O=C(c1cc(O)c(O)c(O)c1)c1ccc(O)c(O)c1O`, for which, in the assay on HaCat [1], the max response is -2.77%. The Potency result in the assay on MCC-13, in the assay with MCC-26, with UISO, in the assay on C33A, in the assay with CAOV3 and in the assay on CASKI was “inactive” each time. Moreover, the Potency result in the assay with Es-2, in the assay on HeLa, in the assay with Hek293T [2], in the assay with JEG-3 and in the assay with OV90 was “inactive” throughout.

As for `CC(C(O)c1ccccc1)N(C)CCOC(c1ccccc1)c1ccccc1` (centres undefined), in the assay on HaCat [1], the max response is 2.35%. Moreover, the Potency entry in the assay on MCC-13, in the assay with MCC-26, in the assay with Es-2 and in the assay on HeLa was “inactive” each time.

Consider `COc1ccc(-n2nc(CCC(=O)N(C)O)cc2-c2ccc(Cl)cc2)cc1`, for which the compound was called inactive with HaCat [1] and in the assay on HACAT [3]. For the same compound, the Potency result in the assay with MCC-26, with C33A, with CAOV3, in the assay on CASKI, in the assay with HeLa and in the assay with Hek293T [2] was “inactive” each time. The Potency in the assay on MKL-2 was 21.1 µM (active).

For `NC(N)=NCCCCN=C(N)N`, the max response in the assay with KB-3-1 is -9.65%.

On to `O=[N+]([O-])c1ccc(-c2nc(-c3ccc(F)cc3)c(-c3ccncc3)[nH]2)cc1`, for which the max response in the assay on HaCat [1] is -22.5%. In addition, the Potency entry in the assay with C33A, in the assay on CAOV3, with CASKI, in the assay on Es-2, in the assay with HeLa and in the assay on Hek293T [2] was “inactive” throughout. Further, the Potency result in the assay on JEG-3 and with OV90 was “inactive” in each case.

For `CCOC(=O)c1ccc(O)c(O)c1`, the max response with HaCat [1] is -0.432%. In addition, the compound was called inactive in the assay on HEK293T [4]. Besides, the Potency result with MCC-26, in the assay on C33A, in the assay with CAOV3, with CASKI, in the assay on Es-2 and with HeLa was “inactive” each time. Also, the Potency entry in the assay with Hek293T [2], in the assay on JEG-3 and in the assay on OV90 was “inactive” throughout. For the same compound, the Potency with MKL-1 was 5.96 µM (active).

As for `C=CCNc1nc(NCC=C)nc(N2CCN(C(c3ccc(F)cc3)c3ccc(F)cc3)CC2)n1`, the max response is 2.53% in the assay on HaCat [1] and -15.1% with NIH3T3 [5]. The Potency entry in the assay with MCC-13, in the assay with MCC-26, in the assay with MKL-1, in the assay with C33A, in the assay on CASKI and in the assay on Es-2 was “inactive” in each case. The Potency entry in the assay on HeLa and in the assay with JEG-3 was “inactive” in each case.

`Clc1ccc2c(c1)N=C(N1CCNCC1)c1ccccc1N2`: the max response in the assay on HaCat [1] is 2.45%. Besides, the Potency result with C33A, with CAOV3, with CASKI, with Es-2, in the assay with HeLa and in the assay with Hek293T [2] was “inactive” throughout. In the assay on JEG-3, the Potency result was “inactive”.

As for `Nc1ccc2cc3ccc(N)cc3nc2c1`, the Potency in the assay on HaCat [1] is 3.76 µM (active); in the assay on MCC-13, 13.3 µM (active); in the assay with MKL-1, 4.22 µM (active); in the assay on UISO, 8.41 µM (active); in the assay on WaGa, 2.66 µM (active); in the assay on C33A, 28.2 µM (active). Further, the Potency in the assay with CAOV3 was 8.91 µM (active); with CASKI, 11.2 µM (active); in the assay with Es-2, 8.91 µM (active); in the assay on HeLa, 17.8 µM (active); in the assay with Hek293T [2] it was 6.31 µM (active); in the assay with OV90, 28.2 µM (active).

Regarding `COc1cc(S(N)(=O)=O)cc(C(=O)O)c1OC`, the max response in the assay on HaCat [1] was 2%. The result in the assay with NIH3T3 [5] and with NIH3T3 [6] was inactive. Besides, the Potency entry in the assay on MCC-13, with MKL-1, in the assay with MKL-2, with UISO, in the assay with WaGa and with C33A was “inactive” throughout. The Potency entry with CAOV3, in the assay with CASKI, in the assay on Es-2, with HeLa, with Hek293T [2] and with JEG-3 was “inactive” throughout. Also, the Potency result with OV90 was “inactive”.
